Laboratory results: PubChem BioAssay
The source made the active and inactive calls.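 The calls were made as follows, unless noted: active = thallium flux through the channel raised or lowered by more than 3 SD from vehicle-only wells, actives on both sides; inactive = the rest.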

Legend:
[1] = modulation of C. elegans fzo-1 (AID 1259413; call rule not given here;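 also: fzo-1 mutant C. elegans worms in liquid wells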); details: C. elegans fzo-1 modulator screen, mean read-out; stronger effect = higher value
[2] = P. berghei load reduction in hepatocytes – cell-based, HepG2, luciferase luminescence, HepG2 viability, primary screen (AID 624349; in the data active = parasite load remaining mostly below about 12%, no sharp cut-off; inactive = mostly above about 10%;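 also: 100% = mean of DMSO negative control wells on the same plate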); details: P. berghei liver stage in HepG2, luciferase luminescence, concentration not given here; parasite load remaining: stronger effect = lower value; viability: measured here: HepG2 viability without parasites
F380Y = experiment: BK channel mutant inhibitors and activators – cell-based, U2OS BacMam, thallium flux, beta subunits, selectivity assay, profiling panel (AID 1259406); details: U2OS BacMam BK variants, at 30 µM;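 also: initial slope of Thallos dye fluorescence rise after thallium is added; log ratio against the mean of 0.3% DMSO vehicle wells on the same plate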
F380Y/beta1 = experiment: as above; details: U2OS BacMam BK variants, at 30 µM
F380Y/beta2Delta = experiment: as above; details: U2OS BacMam BK variants, at 30 µM
F380Y/beta4 = experiment: as above; details: U2OS BacMam BK variants, at 30 µM
[3] = target: Calcium-activated potassium channel subunit alpha-1 (Homo sapiens) + Leucine-rich repeat-containing protein 26 (Homo sapiens) (UniProt Q12791+Q2I0M4); experiment: as above; details: U2OS BacMam BK variants, F380Y/Slo1WT/gamma1, at 30 µM
Chain of Calcium-activated potassium channel subunit alpha-1 (Homo sapiens) + Leucine-rich repeat-containing protein 26 (Homo sapiens) (Q2I0M4 whole entry, looked up, one chain of several): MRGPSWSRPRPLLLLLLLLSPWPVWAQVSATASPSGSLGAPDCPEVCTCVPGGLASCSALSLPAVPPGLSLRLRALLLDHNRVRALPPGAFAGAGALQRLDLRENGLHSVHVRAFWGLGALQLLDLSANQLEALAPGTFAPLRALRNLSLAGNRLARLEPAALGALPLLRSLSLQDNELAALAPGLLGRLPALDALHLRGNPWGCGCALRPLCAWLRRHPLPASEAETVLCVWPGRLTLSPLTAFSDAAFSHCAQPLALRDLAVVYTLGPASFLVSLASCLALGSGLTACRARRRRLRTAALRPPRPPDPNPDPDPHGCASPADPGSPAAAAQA

R275C = experiment: as above; details: U2OS BacMam BK variants, at 30 µM
R275C/beta1 = experiment: as above; details: U2OS BacMam BK variants, at 30 µM
R275C/beta2Delta = experiment: as above; details: U2OS BacMam BK variants, at 30 µM
R275C/beta4 = experiment: as above; details: U2OS BacMam BK variants, at 30 µM
R275C/Slo1WT/beta2 = experiment: as above; details: U2OS BacMam BK variants, at 30 µM
[4] = signal quenchers or enhancers, Cy5 substrate/SSB – biochemical, NIH Clinical Collection, E. coli SSB, artefact control for HCV NS3 helicase inhibitor project (AID 743268; call rule not given here); details: Cy5-oligo bound E. coli SSB, fluorescence interference
[5] = system: Hepatitis C virus NS3 helicase; experiment: blockers of NS3h binding to DNA – biochemical, fluorescence polarization, NIH Clinical Collection, primary screen (AID 743270; call rule not given here); details: NS3 helicase binding to Cy5-dT15 DNA, stronger effect = higher value, concentration not given here
[6] = target: Single-stranded DNA-binding protein (Escherichia coli (strain K12)) (UniProt P0AGE0); experiment: SSB-ssDNA binding inhibitors – biochemical, fluorescence polarization, NIH Clinical Collection, counter-screen for HCV NS3 helicase inhibitor project (AID 743271; in the data active = inhibition above about 28%); details: E. coli SSB-DNA binding, stronger effect = higher value, concentration not given here
[7] = compounds distorting NS3 helicase fluorescence signal – biochemical, NIH Clinical Collection, artefact control for HCV NS3 helicase inhibitor project (AID 743272; call rule not given here;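 also: HCV NS3 helicase with a Cy5 labelled single stranded DNA probe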); details: fluorescence interference counterscreen, HCV NS3 helicase assay; stronger effect = lower value
[8] = viability loss with induced miR-34 in A549 – imaging, A549 dox-inducible miR-34, nuclei and caspase counts, primary screen (AID 1347080;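 active = compounds whose cell count with miR-34 switched on is under 0.7 times the count with it off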); details: A549 miR-34 inducible, Hoechst nuclei count, 48 h
[9] = galactose survival enhancers in mitochondrial complex I cybrids – cell-based, galactose medium, ATP luminescence, primary screen (AID 1645843;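 active = z-score of at least 1.8 in each of two replicates, scored against plate mean and spread of sample wells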;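 also: positive z means more ATP and so rescue of galactose-driven cybrid death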); details: complex I mutant cybrid cells, 72 h, stronger effect = higher value
[10] = system: Neuropilin-2 / VEGF-C interaction (human); experiment: small molecules blocking Neuropilin-2/VEGF-C interaction – biochemical, microplate binding format, z-score (AID 743281; call rule not given here); details: microplate NRP2/VEGF-C binding assay; stronger effect = lower value
[11] = stronger effect = lower value, cell number ratio, induced over uninduced
[12] = measured here: relative caspase fold change +Dox/-Dox
[13] = measured here: total cells with miR-34 induction, stronger effect = lower value
[14] = measured here: total cells without miR-34 induction

With `CC1(C)O[C@@H]2C[C@H]3[C@@H]4C[C@H](F)C5=CC(=O)C=CC5(C)[C@H]4[C@@H](O)CC3(C)C2(C(=O)CO)O1` (stereo not given in full) the mean signal [1] was 250 (inactive).

For `CO[C@H]1C=CO[C@@]2(C)Oc3c(C)c(O)c4c(O)c(c5c(c4c3C2=O)NC2(CCN(CC(C)C)CC2)N=5)=NC(=O)C(C)=CC=C[C@H](C)[C@H](O)[C@@H](C)[C@@H](O)[C@@H](C)[C@H](OC(C)=O)[C@@H]1C`, the parasite load remaining [2] was 46.3% (inactive), the viability [2] was 56.4% and the log fold change Tl+ flux (F380Y) was 0.00735 (inactive). For the same compound, the log fold change Tl+ flux (F380Y/beta1) was -0.0974 (active), the log fold change Tl+ flux (F380Y/beta2Delta) was -0.052 (inactive) and the log fold change Tl+ flux (F380Y/beta4) was -0.0911 (inactive). For the same compound, the log fold change Tl+ flux [3] was -0.0288 (inactive), the log fold change Tl+ flux (R275C) was -0.134 (active) and the log fold change Tl+ flux (R275C/beta1) was 0.0366 (inactive). For the same compound, the log fold change Tl+ flux (R275C/beta2Delta) was -0.0385 (inactive), the log fold change Tl+ flux (R275C/beta4) was 0.0214 (inactive) and the log fold change Tl+ flux (R275C/Slo1WT/beta2) was 0.0234 (inactive).

In the case of `COCC1=C(C(=O)OC(C)OC(=O)OC(C)C)N2C(=O)[C@@H](NC(=O)C(=NOC)c3csc(N)n3)[C@H]2SC1` (stereo not given in full), the parasite load remaining [2] is reported as 83.9% (inactive), the viability [2] is reported as 70.5% and the fluorescence ratio [4] is reported as 0.97 (inactive). The inhibition [5] was 1.98% (inactive), the inhibition [6] was -0.1% (inactive) and the fluorescence ratio [7] was 1 (inactive). For the same compound, the log fold change Tl+ flux (F380Y) was 0.0206 (inactive), the log fold change Tl+ flux (F380Y/beta1) was 0.0461 (inactive) and the log fold change Tl+ flux (F380Y/beta2Delta) was 0.0192 (inactive). The log fold change Tl+ flux (F380Y/beta4) was 0.0327 (inactive), the log fold change Tl+ flux [3] was 0.0109 (inactive) and the log fold change Tl+ flux (R275C) was 0.00217 (inactive). For the same compound, the log fold change Tl+ flux (R275C/beta1) was -0.0216 (inactive), the log fold change Tl+ flux (R275C/beta2Delta) was 0.0293 (inactive) and the log fold change Tl+ flux (R275C/beta4) was 0.0115 (inactive). For the same compound, the log fold change Tl+ flux (R275C/Slo1WT/beta2) was 0.0178 (inactive).

In the case of `CN[C@@H]1[C@H](O)[C@H](NC)[C@H]2OC3(O)C(=O)C[C@@H](C)O[C@H]3O[C@@H]2[C@H]1O` (stereo not given in full), the mean signal [1] is reported as 224 (inactive).

In the case of `CC(=O)O[C@@]12CO[C@@H]1C[C@H](O)[C@@]1(C)C(=O)[C@H](O)C3=C(C)[C@@H](OC(=O)[C@H](O)[C@@H](NC(=O)OC(C)(C)C)c4ccccc4)C[C@](O)([C@@H](OC(=O)c4ccccc4)[C@H]21)C3(C)C`, the parasite load remaining [2] is reported as 78.3% (inactive), the viability [2] is reported as 76.2% and the fluorescence ratio [4] is reported as 0.95 (inactive). The inhibition [5] was 5.15% (inactive), the inhibition [6] was 9.14% (inactive) and the fluorescence ratio [7] was 0.93 (inactive). For the same compound, the log fold change Tl+ flux (F380Y) was -0.0323 (inactive), the log fold change Tl+ flux (F380Y/beta1) was -0.0744 (inactive) and the log fold change Tl+ flux (F380Y/beta2Delta) was -0.0313 (inactive). For the same compound, the log fold change Tl+ flux (F380Y/beta4) was -0.0802 (inactive), the log fold change Tl+ flux [3] was -0.035 (inactive) and the log fold change Tl+ flux (R275C) was -0.041 (inactive). The log fold change Tl+ flux (R275C/beta1) was 0.104 (active), the log fold change Tl+ flux (R275C/beta2Delta) was 0.0412 (inactive) and the log fold change Tl+ flux (R275C/beta4) was 0.0296 (inactive). The log fold change Tl+ flux (R275C/Slo1WT/beta2) was 0.000404 (inactive).

For `O=C1N=C(O)CN1N=Cc1ccc(-c2ccc([N+](=O)[O-])cc2)o1`, the parasite load remaining [2] was 10.7% (inactive), the viability [2] was 83.3% and the fluorescence ratio [4] was 1.04 (inactive). For the same compound, the inhibition [5] was 0.45% (inactive), the inhibition [6] was 7.91% (inactive) and the fluorescence ratio [7] was 0.97 (inactive). For the same compound, the fold change [8, 11] was 0.951 (inactive), the fold change [8, 12] was 1.68 and the cell count [8, 13] was 7170. The cell count [8, 14] was 7540, the z-score [9] was -0.1 (inactive) and the log fold change Tl+ flux (F380Y) was 0.0284 (inactive). The log fold change Tl+ flux (F380Y/beta1) was 0.16 (active), the log fold change Tl+ flux (F380Y/beta2Delta) was 0.0246 (inactive) and the log fold change Tl+ flux (F380Y/beta4) was -0.0396 (inactive). The log fold change Tl+ flux [3] was 0.0789 (inactive), the log fold change Tl+ flux (R275C) was 0.0615 (inactive) and the log fold change Tl+ flux (R275C/beta1) was 0.0553 (inactive). The log fold change Tl+ flux (R275C/beta2Delta) was 0.0141 (inactive), the log fold change Tl+ flux (R275C/beta4) was 0.0532 (inactive) and the log fold change Tl+ flux (R275C/Slo1WT/beta2) was 0.0367 (inactive).

With `CO[C@H]1/C=C/O[C@@]2(C)Oc3c(C)c(O)c4c(O)c(c(C=NN5CCN(C6CCCC6)CC5)c(O)c4c3C2=O)NC(=O)/C(C)=C\C=C\[C@H](C)[C@H](O)[C@@H](C)[C@@H](O)[C@@H](C)[C@H](OC(C)=O)[C@@H]1C` the parasite load remaining [2] was 21% (inactive), the viability [2] was 92% and the fluorescence ratio [4] was 1.06 (inactive). For the same compound, the inhibition [5] was -0.45% (inactive), the inhibition [6] was -0.48% (inactive) and the fluorescence ratio [7] was 0.94 (inactive). For the same compound, the fold change [8, 11] was 0.995 (inactive), the fold change [8, 12] was 1.52 and the cell count [8, 13] was 8010. The cell count [8, 14] was 8050, the z-score [9] was -1.41 (inactive) and the log fold change Tl+ flux (F380Y) was 0.0494 (inactive). For the same compound, the log fold change Tl+ flux (F380Y/beta1) was 0.0885 (inactive), the log fold change Tl+ flux (F380Y/beta2Delta) was 0.179 (active) and the log fold change Tl+ flux (F380Y/beta4) was 0.152 (active). For the same compound, the log fold change Tl+ flux [3] was 0.0279 (inactive), the log fold change Tl+ flux (R275C) was 0.0114 (inactive) and the log fold change Tl+ flux (R275C/beta1) was 0.161 (active). The log fold change Tl+ flux (R275C/beta2Delta) was 0.0213 (inactive), the log fold change Tl+ flux (R275C/beta4) was 0.283 (active) and the log fold change Tl+ flux (R275C/Slo1WT/beta2) was 0.0216 (inactive).

For `CO[C@H]1O[C@@H]2O[C@@]3(C)CC[C@H]4[C@H](C)CC[C@@H]([C@H]1C)[C@@]24OO3`, the parasite load remaining [2] was 32% (inactive), the viability [2] was 66.6% and the fluorescence ratio [4] was 1.02 (inactive). For the same compound, the inhibition [5] was -1.97% (inactive), the inhibition [6] was -3.54% (inactive) and the fluorescence ratio [7] was 1 (inactive). The z-score [10] was -0.742 (inactive), the mean signal [1] was 291 (inactive) and the log fold change Tl+ flux (F380Y) was -0.0298 (inactive). For the same compound, the log fold change Tl+ flux (F380Y/beta2Delta) was -0.0746 (active), the log fold change Tl+ flux [3] was -0.00699 (inactive) and the log fold change Tl+ flux (R275C) was 0.0256 (inactive). The log fold change Tl+ flux (R275C/beta1) was -0.0131 (inactive) and the log fold change Tl+ flux (R275C/beta2Delta) was -0.00466 (inactive).

In the case of `C[C@H]1O[C@@H](O[C@H]2[C@@H](O)C[C@H](O[C@H]3[C@@H](O)C[C@H](O[C@H]4CC[C@@]5(C)[C@H](CC[C@@H]6[C@@H]5C[C@@H](O)[C@]5(C)C(C7=CC(=O)OC7)CC[C@]65O)C4)O[C@@H]3C)O[C@@H]2C)C[C@H](O)[C@@H]1O` (stereo not given in full), the parasite load remaining [2] is reported as -5.28% (inactive), the viability [2] is reported as 8.28% and the fluorescence ratio [4] is reported as 0.93 (inactive). For the same compound, the inhibition [5] was -1.36% (inactive), the inhibition [6] was 4.86% (inactive) and the fluorescence ratio [7] was 0.99 (inactive). For the same compound, the fold change [8, 11] was 0.475 (active), the fold change [8, 12] was 1.15 and the cell count [8, 13] was 266. For the same compound, the cell count [8, 14] was 560, the z-score [9] was -0.815 (inactive) and the log fold change Tl+ flux (F380Y) was -0.0279 (inactive). The log fold change Tl+ flux (F380Y/beta1) was 0.0633 (inactive), the log fold change Tl+ flux (F380Y/beta2Delta) was 0.00458 (inactive) and the log fold change Tl+ flux (F380Y/beta4) was -0.0566 (inactive). The log fold change Tl+ flux [3] was -0.00567 (inactive), the log fold change Tl+ flux (R275C) was -0.0269 (inactive) and the log fold change Tl+ flux (R275C/beta1) was -0.0167 (inactive). For the same compound, the log fold change Tl+ flux (R275C/beta2Delta) was -0.0151 (inactive), the log fold change Tl+ flux (R275C/beta4) was -0.0475 (inactive) and the log fold change Tl+ flux (R275C/Slo1WT/beta2) was 0.0268 (inactive).

In the case of `CCCC1O[C@@H]2C[C@H]3[C@@H]4CCC5=CC(=O)C=CC5(C)[C@H]4[C@@H](O)CC3(C)C2(C(=O)CO)O1` (stereo not given in full), the mean signal [1] is reported as 259 (inactive).

With `CC12C=CC(=O)C=C1CC[C@@H]1[C@@H]2[C@@H](O)CC2(C)[C@H]1CC[C@]2(O)C(=O)CO` (stereo not given in full) the mean signal [1] was 258 (inactive).
